Screens: PubChem, National Center for Advancing Translational Sciences (NCATS)
Pf growth 48h: inhibits P. falciparum growth in the first generation, 48 h; P. falciparum luciferase growth in erythrocytes, 48 h; actives 5.9% (n = 310,000); Potency, µM (series often up to 28.7 µM), for inactives: at the highest dose activity change, negative = inhibition, hits mostly inhibitors; note: potency is the fitted concentration of half-maximal effect
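Luciferase-expressing P. falciparum in infected erythrocytes (2% hematocrit, 0.1% parasitemia final) in RPMI 1640/0.5% Albumax were exposed to compound for 48 hours at 37 C, 5% CO2; growth read as luminescence.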
HCMV antiviral: blocks human cytomegalovirus replication; HFF cells, HCMV-luciferase reporter, 72 h; active compounds read low; activity change, negative = inhibition, % at 57.5 µM; actives 4.5% (n = 410,000); in the data active = activity change below about -60%; inconclusive = no clear call, values can overlap the other calls; inactive = above about -39%
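HFF cells seeded 16 h at 37C, treated with compounds, infected with luciferase-reporter HCMV at MOI 1 PFU/cell; luciferase read at 72 h post infection, normalized to buffer-only and Salinomycin controls.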
Giardia FBPA inh: Giardia lamblia aldolase inhibition; A8B2U2; purified Giardia FBPA; Potency, µM (titrated, usually from 59.6 µM), for the others: at the top dose activity, negative = inhibition, actives largely listed as inhibitors; actives 0.71% (n = 290,000); AID 2451; note: potency is the fitted concentration of half-maximal effect; nearly all actives have a fitted effect of over 55% in size
Target sequence (A8B2U2 whole entry, looked up): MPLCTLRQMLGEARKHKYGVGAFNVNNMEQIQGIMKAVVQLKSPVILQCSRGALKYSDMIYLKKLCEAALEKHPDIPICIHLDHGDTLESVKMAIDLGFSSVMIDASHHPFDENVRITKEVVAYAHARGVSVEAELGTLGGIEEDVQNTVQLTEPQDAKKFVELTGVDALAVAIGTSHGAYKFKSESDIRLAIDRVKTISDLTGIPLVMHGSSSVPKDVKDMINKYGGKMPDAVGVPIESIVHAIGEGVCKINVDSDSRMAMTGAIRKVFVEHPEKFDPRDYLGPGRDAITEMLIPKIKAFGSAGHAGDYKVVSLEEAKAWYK
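40 nM FBPA preincubated 10 min at RT with compound (up to 57.5 uM final), then substrate plus GAPDH/TPI/NAD/arsenate coupling and diaphorase/resazurin added. Fluorescence read after 20 min at RT, 525/598 nm.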
Pf growth 96h: P. falciparum growth inhibition at 96 hour, primary screen for plastid delayed-death inhibitors. P. falciparum luciferase reporter growth, 96 h. Potency, µM (titrated, usually from 28.7 µM), inactives show at the top dose activity change, negative = inhibition, most hits filed as inhibitors. actives 6.9% (n = 320,000). AID 504834; note: potency is the fitted concentration of half-maximal effect
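Parasite growth measured via integrated firefly luciferase reporter in P. falciparum. Infected erythrocytes at 2% hematocrit, 0.05% parasitemia final were treated 96 hours at 37 C under 5% CO2, and luminescence was read.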
Sm TGR inh: S. mansoni TGR enzyme inhibition | purified TGR, DTNB reduction, TNB absorbance 405 nm | Potency, µM (titrated, usually from 114 µM), for the others: at the top dose activity change, negative = inhibition, usual class: inhibitors | Q962Y6 | actives 3% (n = 360,000); note: potency is the fitted concentration of half-maximal effect; nearly all actives have a fitted effect of over 60% in size
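TGR 20 nM + NADPH 100 uM (dispensed conc.), cpd preinc 15 min RT; start with NADPH (500 uM addition) then DTNB (15 mM addition). Kinetic TNB absorbance, 405 nm filter. Four-parameter Hill fit across titration.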
Active calls of the source: *; ? = inconclusive; . = not tested or not shown. A selection: hits, their analogues and other compounds. The true share with any hit is near 14%. Unless noted, calls come from the whole dose curve; as a rule, active = well fitted curve in the direction sought with a large enough effect; inconclusive = small, poorly fitted or top-dose-only effect, or another doubt; inactive = no such curve, though single readings can be large; an effect the other way counts as inactive or inconclusive. % is set by controls: 0 for no effect and ±100 for the full control effect.

SMILES	Pf growth 48h	HCMV antiviral	Giardia FBPA inh	Pf growth 96h	Sm TGR inh
Cn1c(Sc2nc3ccccc3n2C)nc2ccccc21	.	-95*	-1%	25%	3%
COc1ccc(CC(=O)Nc2nnc(SCc3ccccc3)s2)cc1S(=O)(=O)N1CCOCC1	-26%	25	7%	.	-2%
COc1ccccc1C(=O)Nc1ccnn1C1CCN(C(=O)c2ccoc2)CC1	.	3	.	.	.
C[N+]1(CC(=O)NNc2c3ccccc3nc3ccccc23)CCOCC1	?	-96*	-1%	13%	10%
CCc1cc(C(=O)Nc2ccc(S(=O)(=O)NC3=NCCCCC3)cc2)sc1C	?	-13	.	4.1µM*	1%
CCOCCCNC(=O)CN1C(=O)CCn2nc(-c3cccn3C)cc21	.	8	.	.	1%
CSc1ccccc1NC(=O)CSCc1ccc(C)cc1	?	-38	1%	?	11%
Cc1ccccc1-c1nc(NC(=O)CSc2ncnc3sc4c(c23)CCCC4)ns1	.	8	.	.	1%
CCOC(=O)c1cnc2ccc(C(=O)OC)cc2c1Nc1ccc(OCc2ccccc2Cl)cc1	.	13	.	.	0%
CC1CCCCN1CCn1c(=S)[nH]c2ncccc2c1=O (stereo not drawn)	-14%	-2	-20%	10%	0%
C=CCNC(=O)c1sc(=S)n(-c2ccc(C(=O)OCC)cc2)c1N	11%	-10	-24%	2.9µM*	-3%
NC1CCN(c2c(F)cc3c(=O)c(C(=O)O)cn(C4CC4)c3c2Cl)C1 (stereo not drawn)	5.9µM*	0	-10%	0.74µM*	4%
Cc1nn(C)cc1CN(C)C(=O)c1cc2nc(-c3ccco3)cc(C(F)(F)F)n2n1	?	-17	-20%	3%	35µM*
O=C(CCN1C(=O)/C(=C\C=C\c2ccccc2)SC1=S)Nc1ccccc1C(=O)O	6%	?	.	9.3µM*	-24%
Cc1ccc2nc(N3CC(=O)Nc4ccccc43)nc(-c3ccccc3)c2c1	-9%	-31	-2%	9.3µM*	0%
COC(=O)COc1cccc(NC(=O)c2cccc(C)c2)c1	10%	4	1%	10µM*	.
COC(=O)c1cc(C(=O)c2ccc(Cl)cc2Cl)cn1C	4.7µM*	16	1%	5.2µM*	24%
C[C@H]1CCC/C=C/C2C[C@H](O)CC2[C@H](O)/C=C/C(=O)O1 (stereo partly drawn)	2.9µM*	.	6%	2.1µM*	-15%
CC(C)NC(=O)CN1CCN(Cc2nc(C(c3ccccc3)c3ccccc3)no2)CC1	9.3µM*	?	3%	-26%	-3%
COc1ccc(N2CCN(C3CCCN(Cc4ccc(F)cc4Cl)C3)CC2)cc1 (stereo not drawn)	?	-4	-2%	?	-9%
O=C(Nc1ccc2c(c1)N(C1CCCC1)C(=O)c1ccccc1S2)c1ccccc1	.	-64*	.	.	7%
COC(=O)N1CCCCC1c1cc(C(=O)Nc2cccc3c2CCCC3)no1 (stereo not drawn)	.	-4	.	.	.
CCOC(=O)c1c(C)nc(-c2ccccc2)nc1N	185%	344	-16%	10µM*	4%
O=C(O)C1OC2OC3(CCCCC3)OC2C2OC3(CCCCC3)OC12 (stereo not drawn)	13%	-34	-1%	1.5µM*	-5%
Cc1cc(C)c(NC(=O)/C=C\C(=O)O)c([N+](=O)[O-])c1	.	5	14%	7%	16µM*
SMILES	Pf growth 48h	HCMV antiviral	Giardia FBPA inh	Pf growth 96h	Sm TGR inh
CCN(CC)CCNC(=O)c1c(O)c2cccc3c2n(c1=O)CCC3	1.9µM*	-29	-5%	.	0%
CCOC(=O)NN=C1c2ccccc2-c2ccccc21	25%	-3	7%	10µM*	-16%
N#CC1=C2SCN(Cc3ccccc3)CN2C(=O)CC1c1ccc2c(c1)OCO2 (stereo not drawn)	?	16	0.89µM*	?	3.5µM*
CC12CCC(=O)N1C(C(=O)Nc1cccc(S(=O)(=O)N3CCCCCC3)c1)CS2 (stereo not drawn)	-13%	-5	.	13µM*	-9%
CN(C)CCCNc1nc2cc(-c3cnn(Cc4ccccc4)c3)sc2c(=O)n1C	.	6	.	.	.
COc1c(N2CCNC(C)C2)c(F)cc2c(=O)c(C(=O)O)cn(C3CC3)c12 (stereo not drawn)	?	.	5%	5.4µM*	.
COc1ccc(C(=S)N2CCN(c3ccccc3C)CC2)cc1	?	?	1%	8.3µM*	-1%
COc1cccc(C(=O)NNc2nc(C)cc(C)n2)c1	21%	-21	-17%	2%	-11%
COc1ccc(C(=O)NNC(=O)CCc2ccccc2OC)cc1	18%	-12	-4%	55%	-6%
COc1ccc(CNc2cc(-c3cccc(NS(C)(=O)=O)c3)ncn2)c(OC)c1	.	.	0%	.	.
COc1cccc(-c2nc(CS(=O)(=O)CC(=O)NC3CCCCC3C)c(C)o2)c1 (stereo not drawn)	?	-22	-5%	?	40µM*
O=C(NC1CCCCC1)C(c1ccncc1)N(C(=O)c1csnn1)c1ccccc1 (stereo not drawn)	17%	-5	14%	16%	-11%
Nc1ccc2nc(-c3cc(Cl)c(N)c(Cl)c3)[nH]c2c1	2.9µM*	152	-12%	?	-1%
S=C1SCN(Cc2ccccc2)CN1Cc1ccccc1	?	-25	5%	6%	-11%
O=C(Nc1ccc(S(=O)(=O)N2CCCC2)cc1)C1CCN(S(=O)(=O)c2ccc(F)cc2)CC1	13µM*	?	.	?	1%
O=S1(=O)CC(N2CCCC2)CN1Cc1ccccc1 (stereo not drawn)	.	-1	.	.	.
Cc1ccc(-c2nnn(C(C)C(=O)N3c4ccccc4CCc4ccccc43)n2)cc1 (stereo not drawn)	?	-31	-6%	12µM*	-3%
COc1cccc(CN(C)C(=O)c2ccc(N3CCCC3)c([N+](=O)[O-])c2)c1	-7%	43	.	13µM*	3%
COc1ccccc1/C=C/CN1CCN(Cc2ccc(F)cc2)C(CCO)C1 (stereo not drawn)	?	14	3%	?	-16%
COc1cccc2c1C(=O)c1c(O)c3c(c(O)c1C2=O)CC(O)(C(=O)CO)CC3OC1CC(N(C)C)C(O)C(C)O1 (stereo not drawn)	.	-98*	.	.	.
Cc1ccc(C(=O)NNc2c3ccccc3nc3ccccc23)cc1	13µM*	-18	-7%	-22%	-3%
CNC(=O)c1c(NC(=O)c2ccc(S(=O)(=O)N3CCCCC3)cc2)sc2c1CCN(C(C)C)C2	10µM*	-27	-26%	8.3µM*	-18%
Cc1ccc(NC(=O)CCN2C(=O)NC(C)(C)C2=O)cc1F	-22%	46	.	16%	-7%
COc1cccc(Cn2c(=O)c(-c3cc(F)cc(F)c3)nc3cnc(N4CCOCC4)nc32)c1	.	.	8%	.	.
CC(C)(C)Sc1ccc([N+](=O)[O-])cc1C(=O)Nc1ccncc1	?	-3	0%	0.93µM*	12%
COc1ccc(COC[C@H](C)[C@H](O[Si](C)(C)C)[C@@H](C)[C@H]2OC(=O)[C@H]2C)cc1	.	.	2%	.	.
Cc1ccc(C(=O)N2CCN(c3ccc(Cl)cc3)CC2)cc1	14%	-21	-6%	19%	9%
Cc1cccc(C)c1NC(=O)CNC(=O)c1ccc2ccccc2n1	?	5	.	?	-3%
